In the library only some 2.1% were active in any assay of this set; here they are far more common.
FUS suppressor: FUS proteinopathy suppression in yeast | AID 1347120 | S. cerevisiae FUS-expressing, growth rescue, OD600, 24 h | Potency, µM (series often up to 76.6 µM), most hits filed as activators | 0.24% of 390,000 active;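 also: plate controls were DMSO vehicle for no effect and reference control for full effect; nearly all actives have a fitted effect of over 55% in size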
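S. cerevisiae expressing FUS from galactose induction served as the toxicity model. Growth after 24hr at 30C, read as absorbance at 600 nm, indicates suppression of toxicity; compounds dosed at several concentrations.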
TDP43 rescue: TDP-43 toxicity inhibition in yeast; TDP-43 expressing yeast growth rescue, BacTiter-Glo, 24 h; Potency, µM (top dose mostly 46.1 µM), for the others: top-dose growth rescue (activation), hits mostly activators; 1.8% of 410,000 active; also: % of control where 0% means no effect; nearly all actives have a fitted effect of over 50% in size
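Galactose-induced TDP-43 yeast, OD600=0.02, compound pinned; 24 hr, 30 deg C; BacTiter-Glo luminescence for growth. Inhibitors of TDP-43 toxicity read as activators.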
Abeta yeast res: A-beta toxicity reversal in yeast | yeast expressing A-beta42, growth rescue, OD600, 48 h; response scale: 0% DMSO, 100% iron-clioquinol control | Potency, µM (series often up to 46.1 µM), hits mostly activators | 0.063% of 410,000 active | AID 1347071; also: nearly all actives have a fitted effect of over 55% in size
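Yeast growth medium received pinned compounds, then yeast cells expressing toxic A-beta were added; plates incubated at 30 C for 48 hr. Growth read as absorbance at 600 nm, normalized to DMSO and equimolar FeCl3 plus clioquinol controls.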
aSyn rescue: rescues yeast growth from alpha-synuclein toxicity. Yeast expressing alpha-synuclein, growth rescue, BacTiter-Glo, 24 h. Potency, µM (highest dose often 46.1 µM), without a hit: at the top dose growth rescue (activation), most hits filed as activators. 0.14% of 370,000 active. AID 652106; also: % of control where 0% means no effect; nearly all actives have a fitted effect of over 65% in size
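Galactose-induced alpha-syn yeast (OD600=0.02, raffinose-pregrown) + pinned cpd, 24 hr, 30 deg C; growth by BacTiter-Glo luminescence. Growth restoration scores as activation.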
* = called active by the depositor; i = inactive; u = inconclusive; x = no result shown. Calls follow the shape of the dose curve; as a rule, active = well fitted curve in the direction sought with a large enough effect; inconclusive = small, poorly fitted or top-dose-only effect, or another doubt; inactive = no such curve, though single readings can be large; an effect the other way counts as inactive or inconclusive. Potency is read from the fitted curve at half-maximal effect.

SMILES | FUS suppressor | TDP43 rescue | Abeta yeast res | aSyn rescue
O=C(Nc1cccc(-c2csc(Nc3cccc(C(F)(F)F)c3)n2)c1)c1ccccc1 | i | 17.8µM* | i | -23.3%
CCCCCCCCCCS(=O)(=O)N/N=C/c1ccc(O)cc1 | i | 14.1µM* | i | u
COc1ccccc1NC(=O)COC(=O)CCC(=O)c1cccs1 | i | 0.0% | i | -0.2%
C=CCC[C@@H](Cc1ccc(F)cc1)C(=O)OC[C@@H]1CCCN1C(=O)[C@@H](CC=C)CC(=O)N[C@@H](CO)Cc1ccccc1 | 22.4µM* | 12.6µM* | i | -1.4%
COc1cccc(N2CCN(C(=O)c3cc4c(s3)-c3c(C)cccc3OC4)CC2)c1 | u | 26.5% | i | x
NC(=O)NOCc1ccc(Cl)cc1Cl | i | 19.6% | i | 0.0%
O=C(OCc1cn(Cc2cc(F)ccc2F)nn1)N1CCOCC1 | i | x | x | x
CC1CCN(c2ccc(NC(=O)c3ccc(Br)o3)cc2)CC1 | i | -2.5% | i | -7.5%
Cc1ccc(-c2nc(C)c(CCNS(=O)(=O)c3ccccc3F)s2)cc1 | i | u | i | u
COc1ccc(NC(=O)c2c(NC(=O)COc3ccc(Cl)cc3)sc3c2CCCCC3)cc1 | i | 8.91µM* | i | x
Nc1ccn([C@@H]2O[C@H](CNCc3ccc(N4CCNCC4)cc3)[C@@H](O)[C@H]2O)c(=O)n1 | i | 24.2% | i | -4.3%
O=C(NCCc1ccco1)c1cc(COc2cccc(C(F)(F)F)c2)on1 | i | u | i | -15.1%
Cc1ccc2scc(N3CCCCC3C)c(=O)c2c1 (centres undefined) | i | u | i | x
CC1(C)CC(=O)C=C(NC2=CC3OC(c4ccccc4)OCC3OC2=O)C1 (centres undefined) | x | 12.6µM* | i | 12.6µM*
Cc1c(NC(=S)NC(=O)C(C)(C)C)cccc1[N+](=O)[O-] | i | 14.1µM* | i | 1.1%
CCCC/C=C1/[C@H](CC)N(C)C2=N[C@@H](c3ccccc3)CC(=O)N21 | i | x | x | x
COc1ccc(-c2noc(N3CCC(C(=O)N(C)c4ccccc4)CC3)n2)cc1 | i | 15.8µM* | i | 1.6%
CCCCCc1ccc(NC(=O)O[C@@H]2CC[C@@]34CCCN3C(=O)CCC[C@H]4C2)cc1 | 22.4µM* | x | x | x
O=C1c2ccccc2S(=O)(=O)c2cc(C(=O)N3CCN(c4ccccc4)CC3)ccc21 | i | 17.8µM* | i | 21.0%
COc1cc2c(O)c3c(c(-c4ccc5c(c4)OCO5)c2cc1OC)C(=O)OC3 | 8.91µM* | -17.1% | i | -9.8%
CC(=O)Nc1cc(-c2ccccc2)cn2c(-c3ccc(F)c(Cl)c3)cnc12 | u | u | i | -16.6%
COc1ccc(-c2csc(N3CCSCC3)n2)cc1 | i | 8.7% | i | -3.5%
CCn1c(=O)n(-c2ccc(C)c(F)c2)c(=O)c2sc3ccccc3c21 | i | 0.5% | i | x
O=C(Nc1ccc(F)cc1)C(c1ccccc1OC(F)(F)F)N1CCN(C(=O)c2ccco2)CC1 (centres undefined) | i | 6.8% | i | 0.2%
O=C1CSC(c2ccccc2[N+](=O)[O-])N1CCc1ccccc1 (centres undefined) | i | 23.8% | i | 1.3%
SMILES | FUS suppressor | TDP43 rescue | Abeta yeast res | aSyn rescue
Cc1cc(Br)c2c(c1)[C@](O)(c1cn(C)c3ccccc13)C(=O)N2C | i | 22.4µM* | u | 0.0%
COC(=O)C1=C(C)N(c2ccc(C(=O)OC)cc2)C(=O)C1 | i | 12.0% | i | 11.5%
COc1ccc(C2=NOC(Cn3nc(-c4ccccc4)cc3C(=O)NCc3cccs3)C2)cc1 (centres undefined) | 31.6µM* | 3.6% | i | 8.1%
O=C(Oc1ccc2ccc(O)cc2c1)c1ccccc1Cl | i | 14.1µM* | i | -11.6%
O=C(Nc1ccc(C(=O)NC2CCCCC2)cc1)c1cccnc1 | i | -28.0% | i | 0.1%
Cc1cc(C)c(NS(=O)(=O)c2ccc(-c3cnc(C4CC4)o3)cc2)c(C)c1 | i | u | 12.6µM* | x
OCc1cn(-c2ccccc2)nc1-c1cccnc1 | i | 7.9% | i | -0.3%
CN(C(=O)CSc1nc(-c2ccccc2)cn1N)C(c1ccccc1)c1ccccc1 | 31.6µM* | 1.0% | i | -6.7%
COc1ccc(-c2csc(Nc3ncccc3C)n2)cc1 | i | 24.3% | i | -40.9%
COc1ccc(C2CC(=O)c3cnc(NC(=O)c4cccc(OC)c4)nc3C2)cc1 (centres undefined) | i | u | i | 1.3%
CN(CC(=O)Nc1ccc(Cl)cc1)C(=O)C1CCCC1 | i | 13.3% | i | 5.8%
COCCCNc1nc2ccccc2nc1NS(=O)(=O)c1ccccc1 | i | 18.9% | i | -0.6%
COCCN(Cc1cccs1)S(=O)(=O)c1cc(-c2cc(C)no2)ccc1C | i | 35.5µM* | i | x
O=S(=O)(NCC(c1ccc2c(c1)OCO2)N1CCN(c2ccccc2)CC1)c1ccccc1 (centres undefined) | i | 15.8% | i | 11.2%
C=CCn1c(O)c2ccc(C(=O)N=NC(=O)COc3ccc(OC)cc3)cc2c1O | x | 17.9% | i | 3.6%
Cc1ccc(-c2ccnc3nc(-n4cccc4)nn23)o1 | i | 35.5µM* | i | -3.3%
COc1cc(OC)c(C(=O)O/N=C(\N)c2ccc(C)cc2)cc1OC | i | 11.2µM* | i | -17.9%
N#Cc1cccc(C(=O)C(=O)N2CCC(c3ccccc3)CC2)c1 | i | 10.2% | i | 2.6%
c1ccc2cc3[nH]c(CNc4nc(N5CCOCC5)nc5c4ncn5-c4ccsc4)nc3cc2c1 | 14.1µM* | x | x | x
O=C(Oc1ccc2ccc(O)cc2c1)C1CCCCC1 | i | 22.4µM* | i | -4.2%
COc1ccc(-c2csc(-n3cccn3)n2)cc1 | i | 10µM* | i | 1.9%
COc1ccc(OC)c(N(C)S(=O)(=O)c2cc3c(cc2C)NC(=O)CO3)c1 | i | -2.3% | i | -11.4%
Cc1cc(C)cc(NC(=O)c2cccc(N3CCCS3(=O)=O)c2)c1 | i | 2.1% | i | x
CN(c1ccccc1)c1nc2ccsc2c(=O)s1 | i | 14.1µM* | i | 0.4%
COc1ccc(-c2nc3c(C)cc(Br)cn3c2Cc2cccc(Cl)c2)cc1OC | u | 31.6µM* | i | 5.2%
SMILES | FUS suppressor | TDP43 rescue | Abeta yeast res | aSyn rescue
Cc1cccc(NNC(=S)Nc2ccccc2)c1 | i | 26.3% | i | 12.6%
Cc1cc(-c2ccc(S(=O)(=O)Nc3ccccc3C)cc2)on1 | i | 23.0% | i | x
CCC(C)C(=O)Nc1nnc(CCc2ccccc2)s1 (centres undefined) | i | 20µM* | u | 5.7%
O=C(Nc1nc2cc3c(cc2s1)OCCO3)C1CCCCC1 | i | 25.1µM* | i | -27.1%
Cc1ccc(CNC(=O)C(C)n2c(=O)cc(-c3ccccc3)c3c(C)nn(C)c32)cc1 (centres undefined) | i | 22.4µM* | i | x
Cc1nn(C)c(C(=O)Nc2ccn(Cc3c(F)c(F)cc(F)c3F)n2)c1[N+](=O)[O-] | x | 7.94µM* | i | 7.1%
COc1ccc2c(C)c(CCC(=O)NCCc3ccc(Cl)cc3)c(=O)oc2c1 | i | 22.4µM* | i | x
Cc1cc(O)cc(C)c1NS(=O)(=O)c1ccc2ccccc2c1 | i | 10.2% | i | -7.8%
O=C(CCC(=O)c1cccs1)OCc1ccc([N+](=O)[O-])cc1 | i | 11.2µM* | i | -0.4%
CCc1ccc(NC(=O)CSc2nccn2-c2cccc(C)c2C)cc1 | i | 31.6µM* | i | u

Source: PubChem
